# Measurements reported in PubChem BioAssay (NCI).
# About 83,000 compounds went through this panel and 20% of them were active in at least one assay; those are over-represented in the sample as a whole.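 In brief: 96-well plates, 48 h treatment, single concentration, percent growth endpoint.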 Values without a mark were called inactive. The source made the active and inactive calls. The calls were made as follows: active = growth percent below 10; inactive = the rest.
# What was measured:
# Test in all cases: NCI-60 one-dose screen, 48 h (100 = growth as untreated, 0 = no growth, -100 = all killed)
# NCI-H23 lung = settings: 10 µM unless noted
# NCI-H226 lung = settings: 10 µM unless noted
# NCI-H322M lung = settings: 10 µM unless noted
# HOP-62 NSCLC = settings: 10 µM unless noted
# NCI-H460 lung = settings: 10 µM unless noted
# 786-0 renal = settings: 10 µM unless noted
# MDA-MB-231 breast = settings: 10 µM unless noted
# SF-268 CNS = settings: 10 µM unless noted
# SF-539 CNS = settings: 10 µM unless noted
# HCT-15 colon = settings: 10 µM
# U251 CNS = settings: 10 µM unless noted
# PC-3 prostate = settings: 10 µM unless noted
# SK-MEL-28 melanoma = settings: 10 µM unless noted
# SN12C renal = settings: 10 µM unless noted
# HS 578T breast = settings: 10 µM unless noted
# NCI/ADR-RES ovarian = settings: 10 µM unless noted
# SW-620 colon = settings: 10 µM unless noted
# MCF7 breast = settings: 10 µM unless noted
# HCT-116 colon = settings: 10 µM unless noted
# KM12 colon = settings: 10 µM unless noted
Structure (SMILES),growth (NCI-H23 lung),growth (NCI-H226 lung),growth (NCI-H322M lung),growth (HOP-62 NSCLC),growth (NCI-H460 lung),growth (786-0 renal),growth (MDA-MB-231 breast),growth (SF-268 CNS),growth (SF-539 CNS),growth (HCT-15 colon),growth (U251 CNS),growth (PC-3 prostate),growth (SK-MEL-28 melanoma),growth (SN12C renal),growth (HS 578T breast),growth (NCI/ADR-RES ovarian),growth (SW-620 colon),growth (MCF7 breast),growth (HCT-116 colon),growth (KM12 colon)
ClCCN(CCCl)c1ccc(/C=C\c2ccnc3ccccc23)cc1,61.6%,69.1%,92.3%,120%,56.3%,84.2%,92.2%,94.9%,92.5%,75%,76.4%,55.5%,98.1%,75.7%,89.9%,80.4%,77.2%,61.5%,52.2%,83.1%
Oc1ccc2c3c1O[C@H]1c4[nH]c5ccccc5c4C[C@@]4(O)C(C2)N(CC2CC2)CC[C@]314,90.9%,94.4%,94.3%,95.9%,107%,95.2%,101%,93.2%,103%,99.7%,90.2%,88.1%,105%,103%,92.1%,92.1%,99.9%,99.7%,89.8%,90.7%
S=P(Nc1ccccc1)(Nc1ccccc1)c1ccccc1,92.5%,112%,107%,90.7%,103%,94.6%,90%,90.8%,95.8%,104%,92.1%,85.9%,119%,104%,107%,88.3%,103%,109%,81.1%,102%
COc1ccc(C(c2ccc(OC)cc2)C(Cl)(Cl)Cl)cc1,81.9%,96.9%,106%,83.1%,91.8%,74.4%,93%,88.6%,79.5%,91.8%,90.4%,68.7%,103%,97.8%,,89.6%,89.4%,92.6%,61.8%,83.8%
CC(C)CCC1(CCO)C(=O)NC(=S)NC1=O,110%,105%,105%,105%,109%,110%,104%,95.1%,125%,91.7%,97.2%,87.8%,116%,100%,114%,114%,105%,109%,104%,104%
CCCCCCCCCCOc1ccc(C(=O)Oc2ccc(CSP3(=O)OCC4OC(n5ccc(=O)[nH]c5=O)C(F)C4OP(=O)(O)OCC4OC(n5cnc6c(N)ncnc65)C(F)C4O3)cc2)cc1 (stereo not drawn),103%,75.5%,84.8%,111%,108%,98.6%,111%,104%,23.1%,105%,104%,103%,113%,101%,111%,105%,115%,95.5%,79.9%,103%
COc1cccc2c1C(=O)c1c(O)c3c(c(O)c1C2=O)CC(O)(/C(C)=N/NC(=O)CCC(=O)N/N=C(\C)C1(O)Cc2c(O)c4c(c(O)c2C(OC2CC(N)C(O)C(C)O2)C1)C(=O)c1c(OC)cccc1C4=O)CC3OC1CC(N)C(O)C(C)O1 (stereo not drawn),-44.8% [5 µM] (active),-68.1% [5 µM] (active),-31.6% [5 µM] (active),-31.3% [5 µM] (active),-44.3% [5 µM] (active),-14.4% [5 µM] (active),8.46% [5 µM] (active),-17.3% [5 µM] (active),-39.2% [5 µM] (active),,-27% [5 µM] (active),-19.3% [5 µM] (active),-56.3% [5 µM] (active),-5.24% [5 µM] (active),-11.5% [5 µM] (active),71.8% [5 µM],-23.5% [5 µM] (active),2.38% [5 µM] (active),-31.5% [5 µM] (active),-29.8% [5 µM] (active)
c1ccc(CCN2CCCCC2Cc2ccccc2)cc1 (stereo not drawn),86.2%,102%,78.5%,97.2%,116%,102%,96.4%,99.4%,101%,104%,98.5%,103%,97.5%,99.2%,116%,87.8%,107%,96.1%,78.1%,103%
C[C@]12CCc3sc(-c4ccc(Cl)cc4)nc3C1=CC[C@@H]1[C@@H]2CC[C@]2(C)C(=O)CC[C@@H]12,71.3%,84.3%,82.6%,66%,72.5%,53.4%,64.3%,64.4%,29.6%,34.6%,36.7%,50%,63.1%,65.9%,44.6%,81.6%,22.9%,24.4%,52.3%,66.8%
O=[N+]([O-])c1cccc([As]=[As]c2cccc([N+](=O)[O-])c2)c1 (stereo not drawn),-36.4% (active),-60.7% (active),-97.4% (active),-95.1% (active),-65.7% (active),-93% (active),-91.8% (active),-92.1% (active),-99.7% (active),-83.5% (active),-96.1% (active),-84.8% (active),-98.4% (active),-96% (active),6.73% (active),-1.16% (active),-68.8% (active),-53.6% (active),-89.3% (active),-92.7% (active)
NC(Cc1ccc(O)cc1)C(=O)N/N=C/c1ccc(N(CCCl)CCCl)cc1 (stereo not drawn),69.6%,46.8%,102%,95.4%,27.1%,43%,73.7%,55.9%,33.3%,85.8%,76.7%,56%,108%,46.4%,91.9%,78.4%,86.9%,54.5%,84%,75%
Nc1ncnc2c1c(C(=O)NO)cn2C1OC(CO)C(O)C1O (stereo not drawn),-4.58% (active),13.6%,3.28% (active),5.73% (active),-21.6% (active),9.38% (active),-6.16% (active),-24.7% (active),-32.4% (active),-9.1% (active),11.9%,-20.9% (active),-52.3% (active),-31.9% (active),-7.9% (active),2.24% (active),-3.16% (active),-47.3% (active),7.69% (active),-29.9% (active)
CC(C)(NC(=O)c1nn(CCCCCF)c2ccccc12)c1ccccc1,101%,80.2%,105%,94.2%,102%,89.3%,98.1%,96%,100%,96.3%,84.4%,65%,111%,101%,96.6%,92.8%,102%,98.3%,66.9%,107%
C/C(=C\C(=O)O[C@H]1[C@@H]2[C@H](C)CC[C@H]2[C@]2(C)O[C@@]1(C1CCCCC1)C[C@H]2OC(=O)CO)c1ccccc1,50.8%,41.1%,84.5%,55.1%,13.7%,-16% (active),55.5%,26%,77.2%,18.7%,24.2%,17.9%,64.6%,7.85% (active),-28.1% (active),7.73% (active),43.1%,3.04% (active),7.81% (active),38.2%
O=C1NC(=O)C(=Cc2cn(Cc3ccccc3)c3ccccc23)C(=O)N1,93.2%,-68.9% (active),81.7%,73.9%,29.9%,104%,84.9%,90.8%,89.1%,93.8%,84.1%,84.2%,98%,88.8%,78%,106%,83.6%,85.9%,86.1%,99.5%
